Results filed as inconclusive are left out. Active and inactive are the calls of the source. Calls come from the whole dose curve; as a rule, active = well fitted inhibition curve with a large enough effect; inconclusive = small, poorly fitted or top-dose-only effect; inactive = flat fitted curve, though single readings scatter.
How the values were obtained:
[1] = qHTS profiling for inhibitors of Plasmodium falciparum proliferation (AID 504749);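 for activity, negative = inhibition: 0% = DMSO vehicle and full inhibition = artemisinin control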; for all read-outs here: nearly all actives have a fitted effect of over 60% in size; conditions: P. falciparum in erythrocytes, SYBR Green DNA, 72 h; for activity, negative = inhibition: at 28.7 µM (top of the series)
Method in brief: (§1)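 SYBR Green fluorescence of parasite DNA, read after lysis and overnight dark incubation, measured growth over 72 h in erythrocyte culture at 0.3% parasitemia and 2.5% hematocrit. Data normalised to DMSO and 0.29 uM artemisinin, with plate-drift correction.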

3D7 = assay: as above; conditions: P. falciparum in erythrocytes, SYBR Green DNA, 72 h; series mostly up to 28.7 µM
Method in brief: as §1

7G8 = assay: as above; conditions: P. falciparum in erythrocytes, SYBR Green DNA, 72 h; series mostly up to 28.7 µM
Method in brief: as §1

C2A = assay: as above; conditions: P. falciparum in erythrocytes, SYBR Green DNA, 72 h; series mostly up to 28.7 µM
Method in brief: as §1

CP185 = assay: as above; conditions: P. falciparum in erythrocytes, SYBR Green DNA, 72 h; series mostly up to 28.7 µM
Method in brief: as §1

AS120 = assay: as above; conditions: P. falciparum in erythrocytes, SYBR Green DNA, 72 h; series mostly up to 28.7 µM
Method in brief: as §1

AA1029 = assay: as above; conditions: P. falciparum in erythrocytes, SYBR Green DNA, 72 h; series mostly up to 28.7 µM
Method in brief: as §1

ATS189 = assay: as above; conditions: P. falciparum in erythrocytes, SYBR Green DNA, 72 h; series mostly up to 28.7 µM
Method in brief: as §1

ATS95 = assay: as above; conditions: P. falciparum in erythrocytes, SYBR Green DNA, 72 h; series mostly up to 28.7 µM
Method in brief: as §1
Potency is the fitted concentration of half-maximal effect.

CC(COc1ccccc1)N(CCCl)Cc1ccccc1 (stereo not given)
inactive: activity, negative = inhibition ([1]; parasite line A) 7.32% | activity, negative = inhibition ([1]; parasite line B) 2.35% | Potency (3D7) | Potency (C2A) | Potency (CP185)
active: Potency (7G8) 12.6 µM

O=c1c(O)c(-c2ccc(O)c(O)c2)oc2cc(O)cc(O)c12
active: Potency (3D7) 12.6 µM | Potency (AS120) 11.2 µM

Clc1ccc(C(c2ccccc2Cl)C(Cl)Cl)cc1 (stereo not given)
inactive: activity, negative = inhibition ([1]; parasite line A) -12.9% | activity, negative = inhibition ([1]; parasite line B) -9.4% | Potency (AA1029) | Potency (AS120) | Potency (ATS189) | Potency (ATS95) | Potency (C2A) | Potency (CP185)

CC(C)NCC(O)COc1ccc(CCOCC2CC2)cc1 (stereo not given)
inactive: activity, negative = inhibition ([1]; parasite line A) 13.9% | activity, negative = inhibition ([1]; parasite line B) -3.18% | Potency (3D7) | Potency (AA1029) | Potency (AS120) | Potency (ATS95) | Potency (C2A) | Potency (CP185)
active: Potency (7G8) 11.2 µM

Clc1ccccc1C(c1ccccc1)(c1ccccc1)n1ccnc1
active: Potency ([1]; parasite line A) 0.631 µM | Potency ([1]; parasite line B) 0.708 µM | Potency (AA1029) 0.891 µM | Potency (AS120) 0.178 µM | Potency (ATS189) 0.708 µM | Potency (ATS95) 1 µM | Potency (C2A) 1.78 µM | Potency (CP185) 1.78 µM

Cc1ccc(-c2cc(C(F)(F)F)nn2-c2ccc(S(N)(=O)=O)cc2)cc1
inactive: Potency (CP185)

O=C(Nc1ccc([N+](=O)[O-])cc1Cl)c1cc(Cl)ccc1O
inactive: Potency (C2A) | Potency (CP185)
active: Potency (3D7) 1.78 µM | Potency (7G8) 0.891 µM | Potency (AS120) 0.794 µM

CCOC(=O)c1ncn2c1CN(C)C(=O)c1cc(F)ccc1-2
inactive: activity, negative = inhibition ([1]; parasite line A) 8.32% | activity, negative = inhibition ([1]; parasite line B) 17% | Potency (3D7) | Potency (AA1029) | Potency (AS120) | Potency (ATS189) | Potency (ATS95) | Potency (C2A) | Potency (CP185)

CNCCCC12CCC(c3ccccc31)c1ccccc12
active: Potency (7G8) 10 µM
inactive: activity, negative = inhibition ([1]; parasite line A) 0.742% | activity, negative = inhibition ([1]; parasite line B) -2.12% | Potency (3D7) | Potency (AA1029) | Potency (AS120) | Potency (ATS189) | Potency (C2A) | Potency (CP185)

CN(Cc1cnc2nc(N)nc(N)c2n1)c1ccc(C(=O)N[C@@H](CCC(=O)O)C(=O)O)cc1
active: Potency ([1]; parasite line A) 0.112 µM | Potency ([1]; parasite line B) 0.141 µM | Potency (3D7) 0.141 µM | Potency (7G8) 0.126 µM | Potency (AS120) 0.141 µM | Potency (C2A) 0.251 µM
inactive: Potency (AA1029)

CC(C)NCC(O)c1ccc(O)c(O)c1 (stereo not given)
inactive: activity, negative = inhibition ([1]; parasite line A) -3.62% | activity, negative = inhibition ([1]; parasite line B) -0.405% | Potency (3D7) | Potency (AA1029) | Potency (AS120) | Potency (ATS189) | Potency (ATS95) | Potency (C2A) | Potency (CP185)

CC(C)C(=O)Nc1ccc([N+](=O)[O-])c(C(F)(F)F)c1
inactive: activity, negative = inhibition ([1]; parasite line A) 5.81% | activity, negative = inhibition ([1]; parasite line B) 10.3% | Potency (3D7) | Potency (AA1029) | Potency (AS120) | Potency (ATS189) | Potency (ATS95) | Potency (C2A) | Potency (CP185)

Cc1cnc(C(=O)NCCc2ccc(S(=O)(=O)NC(=O)NC3CCCCC3)cc2)cn1
inactive: activity, negative = inhibition ([1]; parasite line A) 8.33% | activity, negative = inhibition ([1]; parasite line B) 4.07% | Potency (3D7) | Potency (7G8) | Potency (AA1029) | Potency (AS120) | Potency (ATS189) | Potency (ATS95) | Potency (C2A) | Potency (CP185)

NC12CC3CC(CC(C3)C1)C2
inactive: activity, negative = inhibition ([1]; parasite line A) 8.47% | activity, negative = inhibition ([1]; parasite line B) 14.2% | Potency (3D7) | Potency (AA1029) | Potency (AS120) | Potency (ATS189) | Potency (ATS95) | Potency (C2A) | Potency (CP185)

O=C(c1ccc(OCCN2CCCCC2)cc1)c1c(-c2ccc(O)cc2)sc2cc(O)ccc12
active: Potency ([1]; parasite line A) 2.82 µM | Potency ([1]; parasite line B) 11.2 µM | Potency (3D7) 2 µM | Potency (7G8) 2.51 µM | Potency (AA1029) 11.2 µM | Potency (AS120) 2.82 µM | Potency (C2A) 10 µM

CN1CCC(=C2c3ccccc3C=Cc3ccccc32)CC1
inactive: activity, negative = inhibition ([1]; parasite line A) 13.5% | activity, negative = inhibition ([1]; parasite line B) 3.94% | Potency (3D7) | Potency (AA1029) | Potency (ATS189) | Potency (ATS95) | Potency (C2A) | Potency (CP185)

CC(CCc1ccc(O)cc1)NCCc1ccc(O)c(O)c1 (stereo not given)
inactive: activity, negative = inhibition ([1]; parasite line A) 7.14% | activity, negative = inhibition ([1]; parasite line B) -3.6% | Potency (3D7) | Potency (AA1029) | Potency (AS120) | Potency (ATS189) | Potency (ATS95) | Potency (C2A) | Potency (CP185)

CC1(CN2CCC(n3c(=O)[nH]c4ccccc43)CC2)OCc2ccccc2-n2cccc21 (stereo not given)
active: Potency (7G8) 3.16 µM | Potency (AS120) 10 µM

NC(=O)NO
inactive: activity, negative = inhibition ([1]; parasite line A) 16% | activity, negative = inhibition ([1]; parasite line B) 12.9% | Potency (3D7) | Potency (7G8) | Potency (AA1029) | Potency (AS120) | Potency (ATS189) | Potency (ATS95) | Potency (C2A) | Potency (CP185)

CC12CC3CC(C)(C1)CC(N)(C3)C2
inactive: activity, negative = inhibition ([1]; parasite line A) 13.9% | activity, negative = inhibition ([1]; parasite line B) 1.67% | Potency (3D7) | Potency (AS120) | Potency (ATS189) | Potency (C2A) | Potency (CP185)
active: Potency (7G8) 8.91 µM | Potency (AA1029) 10 µM

COc1ccc2[nH]cc(CCNC(C)=O)c2c1
inactive: activity, negative = inhibition ([1]; parasite line A) 6.49% | activity, negative = inhibition ([1]; parasite line B) 12.1% | Potency (3D7) | Potency (7G8) | Potency (AA1029) | Potency (AS120) | Potency (ATS189) | Potency (ATS95) | Potency (C2A) | Potency (CP185)

Cn1ccc2cc3c(cc21)CCN3C(=O)Nc1cccnc1
active: Potency (7G8) 8.91 µM

CC(C)(Oc1ccc(C2CC2(Cl)Cl)cc1)C(=O)O (stereo not given)
inactive: activity, negative = inhibition ([1]; parasite line A) -6.79% | activity, negative = inhibition ([1]; parasite line B) 2.45% | Potency (3D7) | Potency (AA1029) | Potency (AS120) | Potency (ATS189) | Potency (ATS95) | Potency (C2A) | Potency (CP185)

O=c1[nH]cc(F)c(=O)[nH]1
active: Potency (7G8) 12.6 µM
inactive: activity, negative = inhibition ([1]; parasite line B) -26.3% | Potency (ATS189)

CCC1(c2ccccc2)C(=O)NCNC1=O
inactive: activity, negative = inhibition ([1]; parasite line A) 6.87% | activity, negative = inhibition ([1]; parasite line B) 11.7% | Potency (3D7) | Potency (7G8) | Potency (AA1029) | Potency (AS120) | Potency (ATS189) | Potency (ATS95) | Potency (C2A) | Potency (CP185)

CN(C)CCC=C1c2ccccc2C=Cc2ccccc21
active: Potency (7G8) 7.94 µM
inactive: activity, negative = inhibition ([1]; parasite line A) -3.11% | activity, negative = inhibition ([1]; parasite line B) -19.2% | Potency (3D7) | Potency (ATS189) | Potency (C2A) | Potency (CP185)

CCCCc1oc2ccccc2c1C(=O)c1cc(I)c(OCCN(CC)CC)c(I)c1
active: Potency ([1]; parasite line A) 4.47 µM | Potency ([1]; parasite line B) 2.82 µM | Potency (7G8) 3.16 µM | Potency (AA1029) 6.31 µM | Potency (AS120) 3.55 µM | Potency (ATS189) 5.62 µM | Potency (ATS95) 5.01 µM | Potency (C2A) 10 µM | Potency (CP185) 8.91 µM

Reference: PubChem BioAssay (NCATS)
